In PubChem BioAssay AID624260 (Broad Institute, 2012):
Hit rate of the full screen: of about 44,000 compounds, about 30 (0.07%) were called active. Roughly 1% stayed inconclusive and do not appear here. Cut-off read from the data, not from the text of the source: active = inhibition above about 54% (passing the limit was not always enough); inconclusive = no clear call, values can overlap the other calls. For the sample, actives were picked, then their nearest neighbours and some compounds at random.

These molecules were tested against Histone-lysine N-methyltransferase NSD2 (Homo sapiens) (UniProt O96028) (assay: inhibitors of human NSD2, primary screen, biochemical, plate reader, single point (AID 624260;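 note: inhibitors reduce the monomethyl H3K36 fluorescence signal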)). Settings: NSD2-SET H3K36me1 DELFIA fluorescence, at 12.5 µM, active compounds read high.
Histone-lysine N-methyltransferase NSD2 (Homo sapiens), sequence (O96028 whole entry, looked up): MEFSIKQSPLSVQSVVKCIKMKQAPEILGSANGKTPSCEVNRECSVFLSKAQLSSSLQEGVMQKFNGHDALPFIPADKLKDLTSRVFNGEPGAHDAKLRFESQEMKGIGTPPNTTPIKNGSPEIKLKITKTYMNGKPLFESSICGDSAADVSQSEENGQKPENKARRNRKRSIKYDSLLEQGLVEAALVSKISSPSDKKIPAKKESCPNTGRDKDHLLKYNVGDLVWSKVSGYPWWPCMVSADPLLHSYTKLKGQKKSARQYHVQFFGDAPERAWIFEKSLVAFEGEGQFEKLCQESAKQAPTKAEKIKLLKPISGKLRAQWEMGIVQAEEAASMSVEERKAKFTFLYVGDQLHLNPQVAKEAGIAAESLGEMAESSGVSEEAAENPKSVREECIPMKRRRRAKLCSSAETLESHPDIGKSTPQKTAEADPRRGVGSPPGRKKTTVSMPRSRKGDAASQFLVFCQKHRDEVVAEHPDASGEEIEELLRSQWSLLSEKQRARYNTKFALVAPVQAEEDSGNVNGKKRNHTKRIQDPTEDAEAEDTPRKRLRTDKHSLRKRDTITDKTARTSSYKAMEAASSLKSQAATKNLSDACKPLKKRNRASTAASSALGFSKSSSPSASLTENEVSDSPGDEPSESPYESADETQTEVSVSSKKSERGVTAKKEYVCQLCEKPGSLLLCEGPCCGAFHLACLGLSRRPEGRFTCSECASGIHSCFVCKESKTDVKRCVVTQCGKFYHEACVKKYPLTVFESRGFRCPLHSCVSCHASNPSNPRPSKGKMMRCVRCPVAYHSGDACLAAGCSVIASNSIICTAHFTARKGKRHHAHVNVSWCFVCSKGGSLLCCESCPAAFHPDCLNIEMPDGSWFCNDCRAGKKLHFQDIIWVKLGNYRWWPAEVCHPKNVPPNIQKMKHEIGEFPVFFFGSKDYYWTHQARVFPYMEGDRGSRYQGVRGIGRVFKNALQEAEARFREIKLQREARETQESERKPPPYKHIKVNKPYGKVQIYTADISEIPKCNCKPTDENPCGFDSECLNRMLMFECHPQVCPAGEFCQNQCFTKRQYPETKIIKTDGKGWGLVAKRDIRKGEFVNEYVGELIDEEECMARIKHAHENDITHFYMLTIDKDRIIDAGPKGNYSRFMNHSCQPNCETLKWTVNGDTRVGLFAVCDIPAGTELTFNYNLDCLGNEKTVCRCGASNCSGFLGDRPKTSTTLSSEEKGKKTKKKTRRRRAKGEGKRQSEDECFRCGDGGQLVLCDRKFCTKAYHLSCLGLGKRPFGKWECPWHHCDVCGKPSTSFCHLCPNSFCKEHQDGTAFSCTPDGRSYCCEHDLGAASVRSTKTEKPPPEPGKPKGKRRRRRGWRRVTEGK
`C[C@@H]1CN([C@H](C)CO)C(=O)c2cc(C3=CCCCC3)cnc2O[C@@H]1CN(C)C(=O)c1ccc2c(c1)OCO2` was tested, and the inhibition was -0.482% (inactive).
With `C[C@@H]1CN([C@@H](C)CO)S(=O)(=O)c2ccc(C#CCN(C)C)cc2O[C@@H]1CN(C)S(=O)(=O)c1cccc(F)c1` the inhibition was -0.392% (inactive).
`COc1ccc(NC(=O)Nc2ccc3c(c2)C(=O)N([C@H](C)CO)C[C@@H](C)[C@H](CN(C)C(=O)Cc2ccccc2)OCCCC[C@H](C)O3)cc1` was tested, and the inhibition was -2.17% (inactive).
`C[C@@H]1CN([C@@H](C)CO)C(=O)Cc2cc(NS(C)(=O)=O)ccc2O[C@H]1CN(C)S(=O)(=O)c1ccc(F)cc1` was tested, and the inhibition was 5.39% (inactive).
For `O=C(C[C@H]1C[C@H]2c3cc(NC(=O)CC4CC4)ccc3O[C@H]2[C@H](CO)O1)NCc1ccccn1`, the inhibition was -2.07% (inactive).
In the case of `C[C@H]1CN([C@@H](C)CO)C(=O)c2cc(-c3ccncc3)cnc2O[C@@H]1CN(C)C(=O)c1cccc(F)c1`, the inhibition is reported as -0.363% (inactive).
For `COCC(=O)N(C)C[C@@H]1Oc2cc(C3=CCCC3)ccc2S(=O)(=O)N([C@@H](C)CO)C[C@H]1C`, the inhibition was -2.03% (inactive).
With `COc1ccc(-c2cnc3c(c2)C(=O)N([C@@H](C)CO)C[C@@H](C)[C@H](CN(C)C)O3)cc1` the inhibition was 9.08% (inactive).
For `COc1ccc(NC(=O)Nc2ccc3c(c2)[C@@H]2C[C@H](CC(=O)N4CCCCC4)O[C@H](CO)[C@@H]2O3)cc1`, the inhibition was 4.87% (inactive).
With `CC(=O)N(C)C[C@H]1Oc2cc(C#Cc3ccccc3F)ccc2S(=O)(=O)N([C@@H](C)CO)C[C@H]1C` the inhibition was -2.4% (inactive).
`CCC(=O)N(C)C[C@@H]1Oc2cc(-c3ccccc3OC)ccc2S(=O)(=O)N([C@H](C)CO)C[C@H]1C` was tested, and the inhibition was -2.36% (inactive).
For `C[C@@H]1CN([C@@H](C)CO)S(=O)(=O)c2ccc(C#Cc3cccnc3)cc2O[C@@H]1CN(C)C(=O)CN(C)C`, the inhibition was 0.378% (inactive).
With `C[C@H](CO)N1C[C@H](C)[C@H](CN(C)Cc2ccccc2)OCCCC[C@H](C)Oc2ccc(NC(=O)c3ccccc3)cc2C1=O` the inhibition was 8.82% (inactive).
For `CC(=O)N(C)C[C@@H]1Oc2cc(-c3cccnc3)ccc2S(=O)(=O)N([C@@H](C)CO)C[C@H]1C`, the inhibition was -5.41% (inactive).
In the case of `COc1ccc(-c2cnc3c(c2)C(=O)N([C@@H](C)CO)C[C@H](C)[C@H](CN(C)C(=O)Cc2cccnc2)O3)cc1`, the inhibition is reported as -0.562% (inactive).
With `COc1ccc(CN(C)C[C@H]2OCCCC[C@H](C)Oc3ccc(NS(=O)(=O)c4ccc(C)cc4)cc3C(=O)N([C@@H](C)CO)C[C@H]2C)cc1` the inhibition was 2.76% (inactive).
For `Cc1noc(C)c1NC(=O)Nc1ccc2c(c1)C(=O)N([C@@H](C)CO)C[C@H](C)[C@@H](CN(C)Cc1ccncc1)OCCCC[C@@H](C)O2`, the inhibition was -3.95% (inactive).
For `O=C(C[C@H]1CC[C@@H](NC(=O)Nc2ccc(F)cc2)[C@H](CO)O1)NCc1cccc(F)c1`, the inhibition was 9.13% (inactive).
With `C[C@@H]1CN([C@@H](C)CO)S(=O)(=O)c2ccc(-c3cccc(C(=O)N(C)C)c3)cc2O[C@@H]1CN(C)C` the inhibition was 1.16% (inactive).
`C[C@@H]1CN([C@H](C)CO)S(=O)(=O)c2ccc(-c3ccncc3)cc2O[C@H]1CN(C)S(=O)(=O)c1ccccc1F` was tested, and the inhibition was -2.69% (inactive).
With `CCC(=O)N(C)C[C@@H]1Oc2cc(-c3ccc(OC)cc3)ccc2S(=O)(=O)N([C@@H](C)CO)C[C@H]1C` the inhibition was 1.75% (inactive).
For `COc1ccc(CN(C)C[C@@H]2OCCCC[C@@H](C)Oc3ccc(NS(=O)(=O)c4ccc(F)cc4)cc3C(=O)N([C@@H](C)CO)C[C@H]2C)cc1`, the inhibition was -2.7% (inactive).
`C/C=C/c1ccc2c(c1)O[C@H](CN(C)C(=O)Nc1ccccc1)[C@H](C)CN([C@@H](C)CO)S2(=O)=O` was tested, and the inhibition was -4.94% (inactive).
`Cc1ccc(S(=O)(=O)N(C)C[C@@H]2Oc3ccc(NC(=O)C4CCCCC4)cc3CC(=O)N([C@@H](C)CO)C[C@H]2C)cc1` was tested, and the inhibition was -6.23% (inactive).
